# UBC13 inh – UBC13 polyubiquitin chain formation inhibitors, primary screen, biochemical, TR-FRET, uHTS; inhibition, % at 20 µM; AID 485273, 2010; actives 0.47% (n = 330,000); Ubiquitin-conjugating enzyme E2 N (Homo sapiens), P61088; in the data active = inhibition above about 45%, passing the limit was not always enough
# Target sequence (P61088 whole entry, looked up): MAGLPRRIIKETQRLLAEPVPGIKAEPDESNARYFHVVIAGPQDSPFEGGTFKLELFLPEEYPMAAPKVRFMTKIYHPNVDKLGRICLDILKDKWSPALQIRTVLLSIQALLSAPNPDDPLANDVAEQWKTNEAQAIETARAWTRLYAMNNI
# SUMO HTRF inh – inhibitors of in vitro SUMOylation cascade, primary screen, biochemical, HTRF, uHTS. SUMO-conjugating enzyme UBC9 (Homo sapiens), P63279. HTRF SUMOylation assay, SAE1/SAE2 + UBC9. inhibition, % at 35 µM. actives 0.36% (n = 290,000); in the data active = inhibition above about 50%, passing the limit was not always enough
# Target sequence (P63279 whole entry, looked up): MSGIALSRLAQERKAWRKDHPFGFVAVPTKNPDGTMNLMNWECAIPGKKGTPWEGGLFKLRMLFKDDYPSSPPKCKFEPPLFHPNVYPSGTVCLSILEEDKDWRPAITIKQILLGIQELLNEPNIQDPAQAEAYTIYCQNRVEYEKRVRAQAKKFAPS
# GRIN3A LBD mod – binders of NR3A ligand-binding domain, primary screen, biophysical, differential scanning fluorimetry, uHTS. Glutamate receptor ionotropic, NMDA 3A (GRIN3A) ligand-binding domain. NR3A LBD differential scanning fluorimetry, Tm shift; 0% = protein alone, 100% = glycine-bound protein. Tm shift relative to glycine control, % at 25 µM. actives 2.5% (n = 340,000). AID 1259313, 2017;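 active = melting temperature shift of at least 10% of the positive control shift, at one fixed dose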
# HGIII-sPLA2 inh – human group III sPLA2 inhibitors, primary screen, biochemical, QFRET, BODIPY PC-A2 liposome substrate | AID 743126, 2013 | actives 0.56% (n = 370,000) | Group 3 secretory phospholipase A2 (Homo sapiens), Q9NZ20 | QFRET BODIPY PC-A2 liposome hydrolysis, fluorescence | inhibition, % at 12.2 µM;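 active = inhibition above mean plus 3 SD of compounds lying within the high and low control bounds, cut at about 19% in these data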;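 note: 0% = median of test compound wells and 100% = no enzyme DMSO wells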
# The depositor's hits bear a star; x = no result given. Most compounds without a hit are left out; they make up all but 3.3% or so of the library.
SMILES,UBC13 inh,SUMO HTRF inh,GRIN3A LBD mod,HGIII-sPLA2 inh
Brc1ccc(-c2csc(-c3c[nH]c4ccccc34)n2)cc1,16,2,47*,-13
Cc1ccc(Nc2nnc(SCC(=O)Nc3cccc(S(=O)(=O)N4CCCCC4)c3)s2)cc1,-11,-23,18*,-31
COc1cc(/C=N/NC(=O)c2ccncc2)cc2c1OCO2,0,0,-1,13
CC12COC3(C(=O)Nc4ccc([N+](=O)[O-])cc4)CC1CCC32C (configuration not stated),-7,-17,17*,18
O=C(NCCN1C(=O)C2C3C=CC(C3)C2C1=O)c1cc(Cl)cc(Cl)c1 (configuration not stated),x,x,x,-1
C=C(C)C(O)CC/C(C)=C/Cc1c(O)ccc(C(=O)/C=C/c2ccc(O)cc2)c1O (configuration not stated),-8,x,15*,-49
CC(=NNc1nc2ccccc2s1)c1ncccn1,x,x,-1,-4
Cc1ccc(NC(=O)c2ccccc2NS(=O)(=O)c2ccc(F)cc2)cc1S(=O)(=O)N1CCCCC1,-7,2,28*,-74
COc1ccc(NC(=O)N(C)C[C@H]2Oc3c(NS(=O)(=O)c4ccc(OC)cc4)cccc3C(=O)N([C@H](C)CO)C[C@@H]2C)cc1,-3,x,0,1
CS(=O)(=O)N[C@@H]1C[C@@H]2O[C@@H](CO)CC[C@@H]2O[C@@H]1CCc1ccc(/C=C/c2ccccc2)cc1,x,x,x,-27
COC(=O)[C@H](C)NC(=O)[C@@H]1CCCN1C(=O)CNP(=O)(OCc1ccccc1)OCc1ccccc1,x,x,x,6
CCCOc1cccc(-c2nn(-c3ccccc3)cc2/C=C(\C#N)C(=O)NCCCn2ccnc2)c1,35,2,11*,-25
Cc1ccc2cc(C(c3nnnn3C(C)(C)C)N3CCCCCC3)c(=O)[nH]c2c1 (configuration not stated),-4,56,11*,x
N#CCC[C@@H]1CC[C@]2(CCCN(C(=O)c3ccc4ccccc4n3)C2)O1,x,x,x,4
O=C(Nc1ccc2oc(=O)ccc2c1)c1ccc(-c2cccc(Cl)c2)o1,-11,x,29*,-3
Clc1cccc2sc(N3CCN(c4ccccc4)CC3)nc12,8,-8,18*,16
Cc1ccc(-c2cc3c(nn2)-c2ccccc2C3=O)cc1,-20,-8,-1,5
O=C(N/N=C/c1ccc([N+](=O)[O-])o1)c1cc2ccccc2o1,1,8,10*,-6
CSC(=Nc1ccccc1)N=C(SCc1ccccc1)N(C)C,x,x,11*,6
CN(Cc1c(C(=O)N/N=C/c2cccc(O)c2)nnn1-c1nonc1N)c1ccccc1,-8,-12,31*,x
O=C(N/C(=C/c1cccc(Br)c1)c1nc(=S)[nH][nH]1)c1ccccc1,1,-32,22*,-17
C/C(=N\Nc1cc(C)nc(-c2ccccc2O)n1)c1ccccc1O,3,-2,26*,-4
O=C(OC12CCCN(C1)/C(=C/c1ccc(Cl)cc1)C2)C1CCCCC1 (configuration not stated),x,x,x,9
CCN1CCN(Cc2ccc(NC(=O)c3ccc(C)c(NC(=O)c4nccn4C)c3)cc2C(F)(F)F)CC1,-2,24,0,-4
CCOc1ccc(N(C)S(=O)(=O)c2ccc(C)c(C(=O)OCC(=O)c3c[nH]c4ccccc34)c2)cc1,-5,-4,31*,-2
SMILES,UBC13 inh,SUMO HTRF inh,GRIN3A LBD mod,HGIII-sPLA2 inh
COc1ccc(OC)c(S(=O)(=O)N/N=C(/C)c2ccc3c(c2)OCO3)c1,-3,9,2,3
Cc1nc(Cl)cc(N/N=C/c2ccc(O)cc2)n1,-2,4,26*,9
O=C(N/C=C/c1ccccc1)Nc1ccc(Cl)cc1,-4,36,11*,0
O=C(C1CCCN1S(=O)(=O)c1ccc(Cl)c(Cl)c1)N1CCOCC1 (configuration not stated),-9,1,10*,-6
N#CCC[C@H]1CC[C@]2(CCCN(C(=O)c3ccc4ccccc4n3)C2)O1,x,x,x,6
FC(F)(F)c1cccc(Cn2ccc3ccc(-c4ccc5ccn(Cc6cccc(C(F)(F)F)c6)c5c4)cc32)c1,x,x,x,0
O=c1[nH]c2ccc(S(=O)(=O)N3CCCC3)cc2o1,x,x,x,-3
CC(C)N1CCc2c(sc(NC(=O)C(F)(F)F)c2-c2nc3ccccc3s2)C1,x,x,x,-11
CC(C)n1nnnc1C1c2ccccc2OCC(=O)N1Cc1cccc(C(F)(F)F)c1 (configuration not stated),x,x,x,3
COC(=O)/C(C#N)=C/c1c[nH]c2ccccc12,-24,-7,-5,-14
N#CCC[C@H]1CC[C@]2(CCCN(C(=O)C3CCCC3)C2)O1,x,x,x,5
COP(=O)(CC(=O)C(Cc1ccccc1)NC(=O)OC(C)(C)C)OC (configuration not stated),x,x,x,-2
CNC(=S)n1cnc(N)n1,2,4,12*,-1
N#Cc1c(-c2ccccc2)nc(-c2ccncc2)[nH]c1=O,-6,11,-2,-3
O=S(=O)(NCC(Nc1ccccc1)c1ccccc1)c1ccc(Cl)cc1 (configuration not stated),5,-12,17*,-27
Cc1ccc(NS(=O)(=O)c2ccc(Cl)c(C(=O)Nc3ccccc3-c3nc4ccccc4[nH]3)c2)cc1C,0,0,34*,-44
Cc1ccc(S(=O)(=O)N2CCN(CCc3ccncc3)CC2)cc1,4,x,11*,-4
CCOc1ccccc1C(=O)Nc1ccccc1C(N)=O,8,-1,-2,3
COc1ccccc1Oc1c(C)oc2cc(OC(=O)c3ccco3)ccc2c1=O,2,52*,-1,-8
O=C(CSc1nccc(-c2cccs2)n1)Nc1ccc(Cl)cc1,2,6,26*,-3
COc1ccc(NS(=O)(=O)c2ccc(O)c(C(=O)OCC(=O)Nc3ccc4c(c3)OCCO4)c2)cc1,-3,7,19*,-16
C[C@H]1[C@@H](N(C)Cc2ccccc2)CC[C@@]23CCCN2C(=O)CCC[C@@H]13,x,x,x,2
Cc1ccc(NC(=O)Cc2noc3ccccc23)cc1,1,11,-1,-6
Nc1ncnc2c1ncn2[C@@H]1O[C@H](CNC(=O)[C@@H]2CCN2)[C@@H](O)[C@H]1O,x,x,15*,9
C/C(=N/NS(=O)(=O)c1ccc(C)cc1C)c1c[nH]c2ccccc12,12,-15,11*,0
SMILES,UBC13 inh,SUMO HTRF inh,GRIN3A LBD mod,HGIII-sPLA2 inh
O=C(Nc1ccc(C(O)(C(F)(F)F)C(F)(F)F)cc1)c1ccccc1C(F)(F)F,x,x,x,-27
O=C(C1CCCN(S(=O)(=O)c2cccs2)C1)N1CCN(Cc2ccccc2)CC1 (configuration not stated),x,x,x,10
NC(=O)N=Nc1c(O)[nH]c2ccc([N+](=O)[O-])cc12,-16,33,-1,2
CCc1ccc(CCNC(=O)OCCCN2CCC3(CCC(c4ccccc4)CC3)C2=O)cc1 (configuration not stated),x,x,x,-31
CCC[C@H]1[C@@H](NC(=O)c2ccc(OC)cc2)CC[C@@]23CCCN2C(=O)CCC[C@@H]13,x,x,x,4
O=C(O)CCN1C(=O)/C(=C/c2cccc(OCc3ccc(F)cc3)c2)SC1=S,x,x,x,-8
Cc1ccc(-c2cc(N)n(-c3ccccc3)n2)cc1,2,11,26*,3
